A selection: hits, their analogues and other compounds. The true share with any hit is near 8.1%.
ELG1 repair inh: qHTS screen for small molecules that inhibit ELG1-dependent DNA repair in human embryonic kidney (HEK293T) cells expressing luciferase-tagged ELG1. HEK293T ELG1-luciferase reporter, luminescence, 16 h; DNA damage induced by 5-fluorouridine. Potency, µM (titrated, usually from 46.1 µM), for inactives: top-dose activity change, negative = inhibition, usual class: inhibitors. 2.3% of 330,000 active; note: % is set by controls: 0 for no effect and ±100 for the full control effect; nearly all actives have a fitted effect of over 55% in size
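In this reporter screen, reduction of luminescence relative to DMSO vehicle indicated activity. Compounds and 5-fluorouridine were added together to 2,000 cells per well, incubated for 16 hr at 37 °C, then developed with ONE-Glo.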
SW480 rereplic: A quantitative high throughput screen for small molecules that induce DNA re-replication in SW480 colon adenocarcinoma cells; SW480 DNA re-replication, Hoechst DNA content imaging, 48 h; Potency, µM (titrated, usually from 46.1 µM), for the others: top-dose re-replication activation, usual class: activators; 1.8% of 340,000 active; AID 624297, 2012; note: % of control where 0% means no effect; nearly all actives have a fitted effect of over 55% in size
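First, 250 cells per well were seeded. Next, compound or vehicle (23 nL) was pinned in, plates sat 48 hr at 37 C. Finally Hoechst was added for 40 min before fluorescence scanning.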
KB-3-1 tox: qHTS assay for MDR1-selective chemotherapeutics: Primary screen using the parental adenocarcinoma cell KB-3-1. KB-3-1 viability, CellTiter-Glo ATP luminescence, 72 h. Potency, µM (highest dose often 46.1 µM), most hits filed as cytotoxic. 1.4% of 400,000 active; note: % is set by controls: 0 for no effect and ±100 for the full control effect; nearly all actives have a fitted effect of over 60% in size
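Viability of parental KB-3-1 cells, measured by CellTiter-Glo luminescence, followed a 72 h incubation at 37 °C with pinned compounds in phenol-red-free DMEM containing 10% FBS.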
KB-V1 MDR tox: qHTS assay for MDR1-selective chemotherapeutics: Primary screen using the drug-selected MDR subline cells KB-V1. Potency, µM (highest dose often 46.1 µM), most hits filed as cytotoxic. 3.4% of 400,000 active. KB-V1 MDR cells viability, CellTiter-Glo, 72 h. AID 1347076, 2019; note: % is set by controls: 0 for no effect and ±100 for the full control effect; nearly all actives have a fitted effect of over 60% in size
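Luminescent ATP read-out (CellTiter-Glo, 10 min) measures survival of drug-selected KB-V1 MDR cells after 72 h, 37 degrees C compound exposure. Medium: phenol-red-free DMEM, 10% FBS. Values from fitted concentration-response curves.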
MCF10A rereplic: A quantitative high throughput screen for small molecules that induce DNA re-replication in MCF 10a normal breast cells; MCF 10A DNA re-replication, Hoechst nuclear intensity, 48 h; Potency, µM (series often up to 46.1 µM), for the others: at the highest dose activity, positive = re-replication, usual class: activators; 2.9% of 350,000 active; AID 624296, 2012; note: % of control where 0% means no effect; nearly all actives have a fitted effect of over 50% in size
* marks the source's active call; other numbers are inactive results; i = inactive; u = inconclusive; x = no result shown; [ ] = remark or other dose. Calls come from the whole dose curve; as a rule, active = well fitted curve in the direction sought with a large enough effect; inconclusive = small, poorly fitted or top-dose-only effect, or another doubt; inactive = no such curve, though single readings can be large; an effect the other way counts as inactive or inconclusive. Potency is the fitted concentration of half-maximal effect.

SMILES | ELG1 repair inh | SW480 rereplic | KB-3-1 tox | KB-V1 MDR tox | MCF10A rereplic
O=C(Nc1ccc(OCc2ccccc2)cc1)Nc1nnc([C@H]2C[C@H](O)[C@@H](CO)O2)s1 | x | x | i | i | x
COc1ccc(/C=C/C(=O)Nc2ccc(-c3nnc4n3CCCCC4)cc2)c(OC)c1 | 23µM* | 0% | i | i | 8%
COC(=O)CCCn1c(-c2ccc(C)cc2)c(C)n2c3c(=O)n(C)c(=O)n(C)c3nc12 | x | x | i | u | x
COc1ccc(S(=O)(=O)N2CCCCC2)cc1NC(=O)Cc1ccsc1 | -10% | 5% | x | x | u
Cc1cccc(N2CCN(C(=S)c3ccc(-c4ccccc4[N+](=O)[O-])o3)CC2)c1 | -25% | u | 16µM* | u | u
Cc1ccc(Cl)cc1NC(=O)COC(=O)c1ccccc1O | 15% | -4% | i | i | -3%
O=C(Nc1ccc2ccccc2c1)N1CCN(c2ncccc2C(F)(F)F)CC1 | u | 1% | i | i | 2%
CCOC(=O)C1=C(C)N(c2ccc(OC)cc2)C(=O)/C1=C\c1cccs1 | 21µM* | 1% | u | i | u
CCc1cccc(NC(=O)Cn2c(=O)n(Cc3ccccc3)c(=O)c3c(C)c(C(=O)N(C)C)sc32)c1 | x | x | i | i | x
COc1cc(-c2cc(C(=O)N(C)Cc3ccccc3)c3ccccc3n2)cc(OC)c1OC | u | -15% | u | u | 12%
COC(=O)c1cc2c(-c3ccccc3)cc3ccccn3c-2c1C(=O)OC | 23µM* | 3% | u | u | u
FC(F)Oc1ccc(-n2cc(-c3ccccc3)[n+]3c2CCCCC3)cc1 | 16µM* | -11% | 23µM* | i | -2%
CCOC(=O)/C(=C\c1ccc(N2CCC(c3ccccc3)=N2)cc1)C(C)=O | x | 1.5µM* | x | x | 1.5µM*
COc1ccccc1C(C(=O)NCc1ccc(F)cc1)N(C(=O)c1csnn1)C1CC1 (stereo not given) | 3% | 1% | i | i | 1%
Cc1cc(N2CCN(S(=O)(=O)c3ccc(Cl)cc3)CC2)c2ccccc2n1 | 23µM* | -8% | u | 18µM* | -6%
Cc1c(/C=N/NC(=O)CNc2ccccc2)c2ccccn2c1C(=O)c1ccc(Cl)cc1 | 23µM* | -18% | i | 2.3µM* | 7%
CCN(CC)C(=O)CSc1nc2c(sc(=S)n2-c2ccccc2)c(=O)[nH]1 | 2% | -29% | i | u | 0.65µM*
C/C(=N\NC(=S)Nc1cccc(C)c1)c1ccccc1 | u | -8%[9.22 µM] | i | i | 0%
COc1cc(C(=O)N2CCC(C(N)=O)CC2)ccc1OCc1c(C)noc1C | 6% | -20% | i | i | -18%
CC(C)(C)OC(=O)N1CCC(c2nnc(SCc3cccc(Cl)c3)o2)CC1 | x | x | i | 18µM* | x
CC1(C)CC(=O)C(C(C2=C(O)CC(C)(C)CC2=O)c2ccc(Br)s2)C(=O)C1 (stereo not given) | 14% | u | u | 21µM* | 13µM*
O=C(c1ccccc1)c1ccc(OCC(O)CN2CCCCC2)cc1 (stereo not given) | 0% | 0% | i | i | u
COc1ccc(-n2cc(CN3CCCC3)c(-c3cccc(F)c3)n2)cc1 | 7% | 16% | i | i | u
CCN(CC)c1ccc(NC(=O)CCc2nc3cccnc3n2Cc2cccs2)c(C)c1 | x | x | i | i | x
CCc1ccc(-c2nc(NC(=O)c3ccc(OCC(=O)Nc4ccc(F)cc4)c(OC)c3)sc2C)cc1 | u | -33% | i | i | 10%
CCCCn1c(NC(=O)c2ccccc2)c(C#N)c2nc3ccccc3nc21 | 8.2µM* | -1% | u | 5.2µM* | 1%
O=C(NC1CCCC1)C(c1ccccc1)N(Cc1ccc2c(c1)OCO2)C(=O)Cc1cccs1 (stereo not given) | u | 26% | u | i | u

Screening results as filed in PubChem BioAssay.
